Measured values: PubChem BioAssay AID504332 (National Center for Advancing Translational Sciences (NCATS), 2011)
Where “and” joins values, the source holds several entries; their conditions need not be identical. Equal values may be shown once. In all, about 350,000 compounds went through this assay and about 31,000 (8.9%) were called active. Another 15% or so got no clear call; they are omitted. Calls follow the shape of the dose curve; as a rule, active = well fitted inhibition curve with a large enough effect; inconclusive = small, poorly fitted or top-dose-only effect; inactive = no such curve, though single readings can be large or run the other way. Many of the other results were omitted from the sample, so actives are more common in it than they were.

Molecular target: Histone-lysine N-methyltransferase EHMT2 (Homo sapiens) (UniProt Q96KQ7)
Test: qHTS Assay for Inhibitors of Histone Lysine Methyltransferase G9a; also: nearly all actives have a fitted effect of over 75% in size
Settings: G9a H3K9 monomethylation, AlphaScreen, 2 h; series mostly up to 59 µM
Summary of the method: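 Chemiluminescent proximity detection of H3K9 monomethylation, read after 10 min bead incubation in the dark. Reaction: 20 nM G9a, 500 nM biotin-H3K9 peptide, 20 uM SAM cofactor, 2 h, room temperature, following 15 min enzyme-compound preincubation.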
% is scaled to controls: 0 for no effect and ±100 for the full control effect; potency is read from the fitted curve at half-maximal effect.

Sequence of Histone-lysine N-methyltransferase EHMT2 (Homo sapiens) (Q96KQ7 913-1193 limits assumed): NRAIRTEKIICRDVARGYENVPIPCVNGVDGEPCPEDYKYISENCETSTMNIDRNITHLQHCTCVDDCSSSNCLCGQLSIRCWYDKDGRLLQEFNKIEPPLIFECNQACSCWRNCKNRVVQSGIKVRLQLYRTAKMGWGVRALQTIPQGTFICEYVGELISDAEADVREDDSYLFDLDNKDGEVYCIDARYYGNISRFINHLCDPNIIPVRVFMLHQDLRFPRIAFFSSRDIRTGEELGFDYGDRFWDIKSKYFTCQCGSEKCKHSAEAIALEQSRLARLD

Potency, active:
Fc1ccc(/C=N/n2c(COc3ccccc3)n[nH]c2=S)cc1 1.58 µM
Cc1ccccc1-c1nc(C#N)c(NCc2ccco2)o1 39.8 µM
O=S(=O)(c1ccc(Br)cc1)N1CCC(c2nc3ccccc3[nH]2)CC1 70.8 µM
Cc1nc2cc(NCc3cccs3)ccc2n1C 7.94 µM
CCOC(=O)c1cc2c(n(-c3ccc(C)cc3)c1=O)CCCC2=O 17.8 µM
FC(F)(F)C1CCCN(c2nsc3ccccc23)C1 (stereo not drawn) 1.12 µM
Cc1cc(C#N)c(SCC(N)=O)nc1-c1ccc(F)cc1 12.6 µM
C=CCn1c(SCc2ccccc2)nc2c1c(=O)[nH]c(=O)n2C 31.6 µM
CCCCCCC(=O)N(O)C1CC(=O)N(c2ccccc2)C1=O (stereo not drawn) 0.794 µM
COc1cc(C(=S)NC2CCCCC2)ccc1O 35.5 µM
CN(Cc1ccccc1)Cc1ccccc1F 8.91 µM
CCCS(=O)(=O)Nc1c(C(=O)O)[nH]c2ccccc12 39.8 µM
Cc1ccnc(-n2sc3ccccc3c2=O)n1 1 µM
CC(=O)NNC1=Nc2ccccc2N(C)C(C)C1 (stereo not drawn) 31.6 µM
COc1ccc(CNC(=O)CSc2n[nH]c(N)n2)cc1OC 79.4 µM
Cc1c(C(=O)CN2CCOCC2)[nH]c2ccccc12 39.8 µM
COc1ccc(/C=N/Nc2ccccc2C(=O)O)cc1 79.4 µM
Oc1cc2c(cc1O)CN(C(=S)NCCc1ccc(Cl)cc1)CCC2 3.55 µM and 2 µM and 4.74 µM

Potency, inactive:
O=C(Cc1cccs1)Nc1nnc(SCc2ccc(F)cc2)s1
CCOC(=O)c1ccc(NC(=S)Nc2cc(C)cc(C)n2)cc1
COc1ccc(NC(=O)CSc2nccn2Cc2ccc3c(c2)OCO3)cc1
Cc1ccc(NC(=O)CN(C)C(=O)Cn2nnc(-c3ccccc3)n2)cc1
COC(=O)CN1C(=O)[C@H]2[C@@H](/C=C/c3ccccc3)N3C(=O)CN(Cc4ccccc4)C(=O)[C@@]3(Cc3ccccc3)[C@H]2C1=O
Cc1ccc(CCNC(=O)Cn2c(-c3cccs3)cc3cc(F)ccc32)cc1
Cc1ccc(-c2csc(NC(=O)Cn3[nH]c(=O)c4ccccc4c3=O)n2)cc1
COc1ccccc1-c1noc(-c2ccc(NCc3ccccc3)c([N+](=O)[O-])c2)n1
O=C1c2cccc3cccc(c23)N1CN1CCN(c2ccccn2)CC1
CCn1c(SCC(=O)NC2CC2)nnc1-c1ccncc1
Cc1ccc(NC(=O)c2cccc(S(=O)(=O)N3CCCc4ccccc43)c2)nc1
O=C(c1cc(COc2ccc(F)cc2F)on1)N1CCOCC1
CCOC(=O)N/N=C/c1cn(Cc2ccccc2Cl)c2ccccc12
COc1cc(OC)c(OC)cc1/C=C/c1nc2cc3ccccc3cc2c(=O)n1-c1ccc(F)c(Cl)c1
CCNC(=S)N(CCN(CC)CC)Cc1cc2cc3c(cc2[nH]c1=O)OCO3
Cc1cc2nc(NC(=O)c3ccc(S(=O)(=O)N4CCOCC4)cc3)sc2cc1C
Cc1noc(/C=C/N(C)C)c1S(=O)(=O)N1CCCC(C(=O)Nc2cccc(F)c2)C1 (stereo not drawn)
O=C(Cn1c(=O)n(-c2ccc(F)cc2)c(=O)c2sccc21)Nc1cccc(C(F)(F)F)c1
c1ccc(-n2nnnc2N2CCOCC2)cc1
CCOC(=O)CSC1=Nc2ccccc2C2=NC(CCC(=O)NCc3ccc(F)cc3)C(=O)N12 (stereo not drawn)
CN(C(=O)CSc1nnc(NC(=O)Nc2ccccc2)s1)c1ccccc1
Cc1cccc(N(C(=O)Cc2cccs2)C(C(=O)NCc2ccco2)c2ccncc2)c1 (stereo not drawn)
CCC(C)C(N=C1NS(=O)(=O)c2ccccc21)C(=O)N1CCC(C)CC1 (stereo not drawn)
COC(=O)c1ccccc1NC(=O)Cn1c(=O)cc(C)c2c(C)nn(-c3cccc(Cl)c3C)c21
CCOc1ccc(NC(=O)Cn2cc(C(=O)c3ccc(C)cc3)c(=O)c3cc4c(cc32)OCCO4)cc1
CCCCOc1ccc(C(C)(O)CCN2CCOCC2)cc1 (stereo not drawn)
CN(C)c1ccc(/C=N/NC(=O)C(O)c2ccc(Br)cc2)cc1 (stereo not drawn)
Cc1ccc(NC(=O)C(Cc2ccccc2)NS(=O)(=O)c2ccc3c(c2)oc(=O)n3C)cc1C (stereo not drawn)
COc1ccccc1NC(=O)C1=C(C)Nc2ncnn2C1c1sccc1C (stereo not drawn)
CCOc1c(CNCc2ccc(C(=O)O)cc2)cccc1OC
Cc1ccc(NC(=O)c2ccccn2)cc1S(=O)(=O)N1CCOCC1
CC(C)c1ccc(NC(=O)CN(C)S(=O)(=O)c2ccc3c(c2)c(=O)n(C)c(=O)n3C)cc1
CCCOC(=O)c1ccc(N2C(=O)c3ccccc3C2=O)cc1
O=C(NCc1ccccc1CN1CCCC1)c1cccc(S(=O)(=O)Nc2ccc(F)cc2)c1
COc1ccc(CNC(=O)c2cc3cccc(OC)c3oc2=O)cc1
COc1ccccc1CNC(=O)CCn1c(=O)c2ccccc2n(CC(=O)Nc2cccc(Cl)c2)c1=O
CCOc1ccc(C(=O)COC(=O)c2ccc(-n3cnnn3)cc2)cc1
COc1ccc(Nc2cc(=O)n(-c3ccccc3)c3c2c(=O)n(C)c(=O)n3C)cc1
CCOC(=O)c1c(NC(=O)c2ccc(S(=O)(=O)N(C)CC3CCCO3)cc2)sc2c1CC(C)(C)NC2(C)C (stereo not drawn)
Cc1ccccc1OCC(O)CN1CCN(c2ccccn2)CC1 (stereo not drawn)
Cc1cc(NS(=O)(=O)c2ccc(NC(=O)c3ccccc3C)cc2)nc(C)n1
N#Cc1c(NC(=O)c2ccc(N3CCOCC3)c([N+](=O)[O-])c2)sc2c1CCCC2
COc1ccc(-c2nc(CN3CCN(c4ncccn4)CC3)c(C)o2)cc1C
CC(C)c1nc2ccc(C(=O)O)cc2[nH]1
CN(C)S(=O)(=O)c1ccc(N2CCCC2=O)c([N+](=O)[O-])c1
CCc1nnc2c3ccccc3nc(N3CCN(c4ccc(C)cc4C)CC3)n12
CCn1cc(C(=O)OCC(=O)Nc2cccc(C)c2)c(=O)c2ccc(C)nc21
Cc1noc2ncnc(NCc3ccccc3Cl)c12
Cc1ccc2sc(N(Cc3cccnc3)C(=O)C3COc4ccccc4O3)nc2c1C (stereo not drawn)
CCC1CN(S(=O)(=O)c2cc(-c3cc(C)no3)ccc2C)c2cc(C)ccc2O1 (stereo not drawn)
COc1ccc(N(C(=O)c2cccnc2)S(=O)(=O)c2ccc(OC)c(OC)c2)cc1
Cc1ccc(C(C)C)c(OCCSc2nc3ccccc3n2CC(=O)O)c1
CNC(=S)NNC(=O)c1cccn(Cc2ccccc2)c1=O
COc1ccc([N+](=O)[O-])cc1NC(=O)C(C)OC(=O)C1c2ccccc2Oc2ccccc21 (stereo not drawn)
COc1ccc(CNC(=O)C(C)n2nc(C)c3c(C)n(-c4ccccc4)nc3c2=O)c(OC)c1 (stereo not drawn)
COc1cc(CN(C(=O)c2ccccc2Br)c2ccccn2)cc(OC)c1OC
CC(OC(=O)CCC(=O)c1ccccc1)C(=O)Nc1ccc(F)cc1 (stereo not drawn)
O=C(Cn1c(=O)n(Cc2ccccc2)c(=O)c2sc3ccccc3c21)Nc1ccccc1F
CCCCN(C(=O)c1ccc2ccccc2c1)c1c(N)n(CCCC)c(=O)[nH]c1=O

activity, negative = inhibition, inactive:
COC(CCN(C)C)(c1ccccc1)c1ccccc1 -3.15% [at 102 µM]
O=C1C=C(c2cc(C(F)(F)F)cc(C(F)(F)F)c2)C[C@@H](c2ccc3c(c2)OCO3)C1 10.2% [at 0.501 µM]
O=C(NCCCc1ccccc1)C1CCC(=O)N(CCc2ccc(Cl)cc2)C1 (stereo not drawn) -2.97% [at 12.7 µM]
COc1ccccc1/C=N/N1CCN(Cc2ccccc2Cl)CC1 7.68% [at 0.501 µM]
COc1ccccc1CN1CC2(CCN(S(=O)(=O)c3ccccc3)CC2)C1 8.67% [at 12.7 µM]
CCC(=O)Nc1cccc(C(=O)OCc2cc(=O)n3nc(CC)sc3n2)c1 -1.91% [at 12.7 µM]
c1ccc(-c2oc3ncnc(N4CCOCC4)c3c2-c2ccccc2)cc1 -7.86% [at 12.7 µM]
O=C(CSc1ccccc1)Nc1cccc(S(=O)(=O)N2CCOCC2)c1 7.75% [at 12.7 µM]
O=C(NCCCN1CCCC1=O)C(=O)NCC1OCCN1S(=O)(=O)c1ccc(Br)cc1 (stereo not drawn) 30.6% [at 102 µM]
CC(=O)N1c2ccc(S(=O)(=O)N3CCCC(C(=O)Nc4cccc(F)c4)C3)cc2CC1C (stereo not drawn) -7.59% [at 12.7 µM]
O=C(Nc1ccc2c(c1)OCO2)C1CC1(Cl)Cl (stereo not drawn) 2.4% [at 12.7 µM]
COC(=O)C1CCN(C(=O)NC2CC(=O)N(c3ccc4c(c3)OCCO4)C2)CC1 (stereo not drawn) 21.6% [at 0.501 µM]
COc1ccccc1-n1nnnc1SCC(=O)NC(=O)Cc1ccccc1 17.7% [at 2.33 µM]
COCc1c(C(=O)OCC(=O)Nc2ccc(OC(F)F)cc2)oc2ccccc12 -14.1% [at 12.7 µM]
O=C(COc1ccc(Cl)cc1)NCCS(=O)(=O)N1CCN(c2ccc(F)cc2)CC1 -10.7% [at 102 µM]
O=C(NCC(=O)N1CCCCCCC1)c1ccccc1Cl 8.52% [at 12.7 µM]
